What follows are compounds tested against Solute carrier family 2, facilitated glucose transporter member 1 (Homo sapiens) (UniProt P11166) (assay: ST_JUDE_LEISH: Cytotoxicity at 2uM final concentration against transgenic Leishmania Mexicana promastigotes LmGLUT1 that are glucose transport deficient and complemented with the human glucose transporter GLUT1. Activity is measured by DNA content using SYBR green in vitro).
Format: functional

Sequence of Solute carrier family 2, facilitated glucose transporter member 1 (Homo sapiens) (P11166 whole entry): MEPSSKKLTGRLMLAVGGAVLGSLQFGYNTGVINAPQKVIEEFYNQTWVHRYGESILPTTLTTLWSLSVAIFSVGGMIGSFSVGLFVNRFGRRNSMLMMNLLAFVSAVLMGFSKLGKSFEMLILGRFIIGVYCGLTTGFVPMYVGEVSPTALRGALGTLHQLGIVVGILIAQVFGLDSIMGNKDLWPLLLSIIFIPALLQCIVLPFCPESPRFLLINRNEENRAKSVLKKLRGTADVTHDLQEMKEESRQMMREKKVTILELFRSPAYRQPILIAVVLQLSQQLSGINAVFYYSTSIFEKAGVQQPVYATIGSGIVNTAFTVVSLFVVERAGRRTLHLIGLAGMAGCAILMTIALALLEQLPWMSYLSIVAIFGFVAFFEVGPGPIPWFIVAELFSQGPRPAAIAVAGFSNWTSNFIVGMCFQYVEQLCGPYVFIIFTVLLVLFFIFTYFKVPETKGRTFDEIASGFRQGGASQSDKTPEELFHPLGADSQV

In order of falling inhibition:
1. Cc1cc(NC(=O)Nc2ccc3ccn(C)c3c2)c2ccccc2n1  13%
2. COc1cccc(CCc2nc3c(N4CCC(Cc5ccccc5)CC4)cccc3n2CC2CNCCO2)c1 (centres undefined)  9.36%
3. CN(C)S(=O)(=O)c1ccc(N2CCN(CCC3(c4cccc(F)c4)CCN(C(=O)C(C)(C)C)CC3)CC2)c2nonc12  9.09%
4. Cc1cccc2nc(-c3ccc(-c4ccc(CN5CCN(CC6CCCN(C)C6)CC5)cc4)s3)[nH]c12 (centres undefined)  8.45%
5. CC(=O)Nc1cccc(-c2cnc(N)c3cc(-c4ccc5c(c4)OCO5)ccc23)c1  7.5%
6. CC(C)n1cc2c(ccc3nc(N)nc(N)c32)n1  7.23%
7. O=C(Nc1ccccc1)N(Cc1cccc(-c2cccc(CNCCc3ccccc3)c2)c1)C1CCN(Cc2ccccc2)CC1  7.12%
8. CC(C)N1CCCN(C(=O)C2CCN(c3ccc(C(=O)N4CCCC4)cn3)CC2)CC1  5.32%
9. CN1CCN(c2cc(-c3ccncc3)nc(-c3cccnc3)n2)CC1  5.17%
10. CCCCCCCN1CC[C@@H](CCCc2ccnc3ccc(OCCN4CCNCC4)cc23)[C@@H](CC)C1  5.11%
11. Fc1ccc2[nH]c(-c3ccc(-c4ccc(CN5CCCCC5)cc4)s3)nc2c1  5.07%
12. Oc1ccc2[nH]cc(C3CCN(CCC(c4ccccc4)c4ccccc4)CC3)c2c1  4.66%
13. O=C(C=Cc1ccc(Cl)c(Cl)c1)NCCCCCN1CCC(CCCNC(=O)c2ccc3c(c2)OCO3)CC1  4.5%
14. Cc1c(Cc2ccccc2)c(=O)oc2c(C)c3c(cc12)CN(CC(C)c1ccccc1)CO3 (centres undefined)  4.3%
15. CCN(CC)CCN(Cc1ccc(-c2ccc(Cl)s2)cc1)C(=O)Cn1c(CCc2cccc(F)c2F)nc(=O)c2ccccc21  3.75%
16. Cc1ccnc(-n2c(C)cc(C=C3SC(=Nc4ccccc4)N(Cc4ccco4)C3=O)c2C)c1  2.02%
17. Cc1cc(N[C@@H](CC(C)C)C(=O)NCCOc2ccccc2)nc(NCCc2ccccc2)n1  1.89%
18. CN1CCCCC1CCc1cc(C(=O)Nc2ccc(-c3ccc(O)cc3)cc2)ccc1O (centres undefined)  1.7%
19. O=C(NC1CC1)c1cnc(N2CCC(OCc3ccccc3)CC2)c(Cl)c1  1.59%
20. CCNc1cc(C(=O)N[C@@H](Cc2ccc(Cl)cc2)[C@H](O)CNC2CCCCC2)cc(N2CCCCS2(=O)=O)c1  0.89%
21. CC(C)(C)C(C)(C)Cc1ccc(O)c(CN2CCN(c3ccccc3)CC2)c1  0.82%
22. O=C(NC1CCCCC1)C1CCCN(C(=O)c2ccc(O)c(-c3ccc(Cl)c(Cl)c3)c2)C1 (centres undefined)  0.15%
23. Nc1nc(N)c2c3c(ccc2n1)NCCC3  -0.04%
24. COc1ccccc1C1CCN(C2CCC(NC(=O)c3cc4cc(C(C)C)ccc4[nH]3)CC2)CC1 (centres undefined)  -0.19%

These compounds were tested against Hexose transporter 1 (Plasmodium falciparum) (UniProt O97467) (assay: ST_JUDE_LEISH: Cytotoxicity at 2uM final concentration against transgenic Leishmania Mexicana promastigotes LmPfHT that are glucose transport deficient and complemented with the Plasmodium falciparum hexose transporter. Activity is measured by DNA content using SYBR green in vitro).
Format: functional

In order of rising inhibition:
1. NC1=NC(c2ccccc2)N(c2ccccc2)C(N)=N1 (centres undefined)  -4.07%
2. CC(C)(C)C(C)(C)Cc1ccc(O)c(CN2CCN(c3ccccc3)CC2)c1  -0.41%
3. COc1ccccc1C1CCN(C2CCC(NC(=O)c3cc4cc(C(C)C)ccc4[nH]3)CC2)CC1 (centres undefined)  0.03%
4. Cc1cc(N[C@@H](CC(C)C)C(=O)NCCOc2ccccc2)nc(NCCc2ccccc2)n1  0.4%
5. CC(C)(C)c1ccc(-c2nnc(N)nc2N)cc1  0.43%
6. Cc1cc(N2CCC(C)CC2)nc2cc(O)ccc12  0.44%
7. Nc1nc(N)c2c3c(ccc2n1)NCCC3  0.47%
8. O=C(NCCCCCN1CCCN(C(=O)Nc2ccc(Cl)c(C(F)(F)F)c2)CC1)C1CC1c1ccc(Cl)c(Cl)c1 (centres undefined)  0.79%
9. O=C(/C=C/c1ccc(Cl)c(Cl)c1)N1CCC(CCN2CCC(c3c[nH]c4ccccc34)CC2)CC1  0.94%
10. CCNc1cc(C(=O)N[C@@H](Cc2ccc(Cl)cc2)[C@H](O)CNC2CCCCC2)cc(N2CCCCS2(=O)=O)c1  1.36%
11. O=C(/C=C/c1c[nH]c2ccccc12)NCCCCCN1CCC(c2c[nH]c3ccccc23)CC1  1.49%
12. COc1cc(C(=O)NC2CCN(Cc3ccccc3)CC2)ccc1-c1nc2cc(Cl)c(Cl)cc2[nH]1  1.66%
13. CN1CCCCC1CCc1cc(C(=O)Nc2ccc(-c3ccc(O)cc3)cc2)ccc1O (centres undefined)  1.76%
14. O=C(NC1CCCCC1)C1CCCN(C(=O)c2ccc(O)c(-c3ccc(Cl)c(Cl)c3)c2)C1 (centres undefined)  1.83%
15. CN1CCC(NCc2ccc(-c3cccc(-c4nc5ccccc5[nH]4)c3)cc2)CC1  2.05%
16. O=C(Nc1ccc2c(c1)OCO2)NC1CCN(c2ccnc(NCc3ccc(F)cc3)n2)CC1  2.3%
17. COc1ccccc1CCNc1nc(C)cc(N[C@@H](Cc2ccccc2)C(=O)NCc2cccs2)n1  2.49%
18. O=C(Nc1ccccc1)N(Cc1cccc(-c2cccc(CNCCc3ccccc3)c2)c1)C1CCN(Cc2ccccc2)CC1  2.49%
19. Cc1ccnc(-n2c(C)cc(C=C3SC(=Nc4ccccc4)N(Cc4ccco4)C3=O)c2C)c1  2.85%
20. Oc1ccc2[nH]cc(C3CCN(CCC(c4ccccc4)c4ccccc4)CC3)c2c1  3.07%
21. O=C(NC1CC1)c1cnc(N2CCC(OCc3ccccc3)CC2)c(Cl)c1  3.18%
22. CN1CCN(c2cc(-c3ccncc3)nc(-c3cccnc3)n2)CC1  3.27%
23. CCN(CC)CCN(Cc1ccc(-c2ccc(Cl)s2)cc1)C(=O)Cn1c(CCc2cccc(F)c2F)nc(=O)c2ccccc21  3.7%
24. CC(C)N1CCCN(C(=O)C2CCN(c3ccc(C(=O)N4CCCC4)cn3)CC2)CC1  4.11%
25. Fc1ccc2[nH]c(-c3ccc(-c4ccc(CN5CCCCC5)cc4)s3)nc2c1  4.14%
26. O=C(C=Cc1ccc(Cl)c(Cl)c1)NCCCCCN1CCC(CCCNC(=O)c2ccc3c(c2)OCO3)CC1  4.24%
27. Cc1cc(NC(=O)Nc2ccc(C#N)cc2)c2ccccc2n1  4.35%
28. Oc1cccc(-c2nc(-c3cccc(I)c3)c(-c3ccc(-c4nc(-c5cccc(O)c5)[nH]c4-c4cccc(I)c4)cc3)[nH]2)c1  4.72%
29. Cc1c(Cc2ccccc2)c(=O)oc2c(C)c3c(cc12)CN(CC(C)c1ccccc1)CO3 (centres undefined)  4.73%
30. CCCCCCCN1CC[C@@H](CCCc2ccnc3ccc(OCCN4CCNCC4)cc23)[C@@H](CC)C1  4.74%
31. CC(=O)Nc1cccc(-c2cnc(N)c3cc(-c4ccc5c(c4)OCO5)ccc23)c1  7.74%
32. CN(C)S(=O)(=O)c1ccc(N2CCN(CCC3(c4cccc(F)c4)CCN(C(=O)C(C)(C)C)CC3)CC2)c2nonc12  8.17%
33. COc1cccc(CCc2nc3c(N4CCC(Cc5ccccc5)CC4)cccc3n2CC2CNCCO2)c1 (centres undefined)  9.47%
34. Cc1cc(NC(=O)Nc2ccc3ccn(C)c3c2)c2ccccc2n1  10.7%
35. CCCCCCNC(=O)C1Cc2c([nH]c3ccc(Br)cc23)C2(CCN(Cc3ccccc3)CC2)N1 (centres undefined)  15.5%
36. CC(C)n1cc2c(ccc3nc(N)nc(N)c32)n1  17.1%
37. Cc1cccc2nc(-c3ccc(-c4ccc(CN5CCN(CC6CCCN(C)C6)CC5)cc4)s3)[nH]c12 (centres undefined)  21.1%
38. CCc1ccccc1OCCCON1C(=N)N=C(N)NC1(C)C  37.9%
39. COc1cccc2c(NCc3ccccc3)nc(NCCCN3CCCCC3C)nc12 (centres undefined)  50.8%
40. CC(C)C(C(=O)n1ncc2c3c(N)nc(N)nc3ccc21)C(C)C  86.9%

From ChEMBL document CHEMBL3433997, “St. Jude Leishmania screening dataset” (2016)
